Rows were chosen to be rich in hits. Some 2.4% of all compounds tested hit in one or more screens of this group.
POLI inh: DNA polymerase iota (human) inhibition. Q9UNA4. Pol iota fluorescent replication assay, 10 min. Potency, µM (doses to about 115 µM), without a hit: top-dose activity, negative = inhibition, hits mostly inhibitors. hit rate 1% among 390,000. AID 588590
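Fluorescent replication assay read twice, at 0 min and 10 min after adding 50 nM (final) substrate. Enzyme (10 nM) and compounds were first incubated 15 min at room temperature; enzyme-free buffer wells were negative controls.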
POLB inh: blocks human DNA polymerase beta activity; P06746; Pol beta primer extension/strand displacement, fluorescence kinetic; Potency, µM (doses to about 114 µM), without a hit: at the highest dose activity change, negative = inhibition, most hits filed as inhibitors; hit rate 1.3% among 340,000; AID 485314; note: % is set by controls: 0 for no effect and ±100 for the full control effect
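Pol beta (10 nM) was preincubated with compound for 15 min at room temperature. The reaction was then started with 50 nM substrate and read immediately and after a further 10 min at room temperature.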
Pol eta inh: blocks human DNA polymerase eta activity; Q9Y253; recombinant Pol eta, fluorescent DNA replication assay; Potency, µM (titrated, usually from 114 µM), without a hit: at the top dose activity change, negative = inhibition, actives largely listed as inhibitors; hit rate 1.2% among 390,000; note: % is set by controls: 0 for no effect and ±100 for the full control effect
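Pol eta at 10 nM preincubated with compounds 15 min at room temperature; reaction started with fluorescent substrate (50 nM final) and read kinetically at 0 and 10 min.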
POLK inh: DNA polymerase kappa (human) inhibition | AID 588579 | Potency, µM (titrated, usually from 107 µM), without a hit: at the highest dose activity, negative = inhibition, usual class: inhibitors | purified Pol kappa, fluorescent DNA synthesis assay, 10 min | Q9UBT6 | hit rate 0.53% among 400,000; note: % is set by controls: 0 for no effect and ±100 for the full control effect
Target sequence (Q9UBT6 whole entry, looked up): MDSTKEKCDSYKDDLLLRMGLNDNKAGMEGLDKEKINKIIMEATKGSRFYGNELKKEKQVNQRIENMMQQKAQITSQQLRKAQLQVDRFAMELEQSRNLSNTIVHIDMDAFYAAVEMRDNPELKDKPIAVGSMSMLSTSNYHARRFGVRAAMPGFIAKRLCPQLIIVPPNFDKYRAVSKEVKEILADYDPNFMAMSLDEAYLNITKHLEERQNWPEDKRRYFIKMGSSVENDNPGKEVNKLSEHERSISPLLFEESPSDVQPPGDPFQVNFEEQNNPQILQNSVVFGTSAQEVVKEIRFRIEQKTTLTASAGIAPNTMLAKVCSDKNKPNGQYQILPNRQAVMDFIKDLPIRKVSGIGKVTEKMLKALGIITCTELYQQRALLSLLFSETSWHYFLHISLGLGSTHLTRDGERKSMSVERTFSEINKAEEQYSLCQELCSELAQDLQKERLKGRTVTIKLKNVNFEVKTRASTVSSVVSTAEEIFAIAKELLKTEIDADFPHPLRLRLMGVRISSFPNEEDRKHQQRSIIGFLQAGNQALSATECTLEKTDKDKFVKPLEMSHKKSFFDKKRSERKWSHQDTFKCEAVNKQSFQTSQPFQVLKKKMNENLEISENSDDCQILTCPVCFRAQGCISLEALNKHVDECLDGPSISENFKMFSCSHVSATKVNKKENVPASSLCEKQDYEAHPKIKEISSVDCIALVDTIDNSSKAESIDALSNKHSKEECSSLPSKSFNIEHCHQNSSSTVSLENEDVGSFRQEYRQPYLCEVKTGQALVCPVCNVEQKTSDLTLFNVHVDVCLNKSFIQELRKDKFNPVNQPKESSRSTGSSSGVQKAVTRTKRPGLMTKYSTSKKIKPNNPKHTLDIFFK
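Kinetic fluorescence screen: compound preincubated 15 min RT with 10 nM enzyme; 50 nM substrate (final) initiates; reads at 0/10 min.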
TDP1 inh: TDP1 (human) enzyme inhibition; Potency, µM (highest dose often 130 µM), without a hit: top-dose activity change, negative = inhibition, actives largely listed as inhibitors; recombinant TDP1, AlphaScreen DNA substrate cleavage; hit rate 0.28% among 350,000; note: % is set by controls: 0 for no effect and ±100 for the full control effect; nearly all actives have a fitted effect of over 40% in size
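Recombinant E. coli-expressed Tdp1 (1 nM) preincubated with compound 15 min at RT, then 5'-biotin/3'-phosphotyrosine-FITC DNA substrate (15 nM) added for 5 min. AlphaScreen beads (10 ug/ml) added, 10 min RT; tyrosine-FITC cleavage read as signal loss.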
The depositor's hits bear a star; u = inconclusive; x = not tested or not shown; [ ] = remark or other dose. Calls come from the whole dose curve; as a rule, active = well fitted curve in the direction sought with a large enough effect; inconclusive = small, poorly fitted or top-dose-only effect, or another doubt; inactive = no such curve, though single readings can be large; an effect the other way counts as inactive or inconclusive. Potency is the fitted concentration of half-maximal effect.

SMILES	POLI inh	POLB inh	Pol eta inh	POLK inh	TDP1 inh
CCCn1nc(C(=O)Nc2ccc(S(=O)(=O)Nc3ncccn3)cc2)c2ccccc2c1=O	u	1.2%	50.1µM*	-24.2%	0.0%
O=C(Cc1ccccc1)Nc1ccc(NC(=O)c2ccccc2)nc1	76.2%	63.1µM*	5.8%	-4.9%	3.0%
O=c1cc(CN2CCN(c3ccccc3O)CC2)nc2sccn12	44.7µM*	u	20µM*	-12.4%	-12.3%
COc1cc(C(=O)OCC(=O)NC2CCS(=O)(=O)C2)c([N+](=O)[O-])cc1OC (centres undefined)	124.4%	21.8%	-2.9%	2.4%	-2.5%
Nc1cc(=O)[nH]c(SCC(=O)N2N=C(c3ccc4ccccc4c3)CC2c2ccccc2)n1 (centres undefined)	44.7µM*	4.5%	u	-7.9%	u
O=c1c(O)c(-c2ccc(O)cc2)oc2cc(O)ccc12	x	x	x	-11.3%[19.4 µM]	14.3%
O=C(CCC1CC(=O)Nc2ccccc21)NCc1ccccc1 (centres undefined)	u	-10.8%	89.1µM*	-20.6%	3.5%
COc1ccc(-c2ccc(/C=C3/C(=N)N4C=CSC4=NC3=O)o2)c([N+](=O)[O-])c1	u	35.5µM*	20µM*	-18.9%	2.3%
O=C(COC(=O)CNC(=O)C1CCCCC1)NC1CC1	-1.7%	x	x	0.9%	-0.3%
Cc1ccc(S(=O)(=O)N2CCC(c3nc(-c4cccs4)nc4ccccc34)CC2)cc1	8.1%	x	x	u	x
CCCCN(C(=O)c1cc(Cl)nc2ccccc12)c1c(N)n(CCC)c(=O)[nH]c1=O	x	x	-3.1%	x	x
Cc1cccc(Cn2c(=O)n(CCCC(=O)NCc3ccco3)c(=O)c3ccccc32)c1	10.3%	15.2%	-11.4%	-14.9%	0.0%
COc1ccc(-c2nc(SCC(=O)Nc3cccc(C(C)=O)c3)n[nH]2)cc1	0.7%	3.7%	-16.6%	1.4%[60.1 µM]	5.4%
O=C(CN1C(=O)/C(=C/c2ccco2)SC1=S)Nc1ccc(O)c(C(=O)O)c1	-41.4%	10µM*	u	u	-17.7%
Cc1ccc(-c2nnc(SCC(=O)Nc3sc(C)c(C)c3C#N)n2C)cc1	9.5%	22.4µM*	u	-7.4%	-1.1%
O=C(Cn1c(=O)n(Cc2ccco2)c(=O)c2cccnc21)Nc1ccccc1F	3.0%	24.1%	-2.6%	11.9%	-2.9%
Cc1cccc(C(=O)NCC(=O)OC(C(=O)Nc2cc(C(F)(F)F)ccc2Cl)c2ccccc2)c1 (centres undefined)	x	x	x	x	-2.6%
N=c1c(C(=O)NCc2ccc3c(c2)OCO3)cc2c(=O)n3ccccc3nc2n1Cc1cccnc1	39.8µM*	39.8µM*	u	-20.1%	4.3%
O=C(Nc1ccc2nc(-c3ccccc3)[nH]c2c1)c1ccco1	u	u	u	-33.1%	5.3%
Cc1cccc(-c2cc(NC(=O)COc3ccccc3F)n(-c3ccccc3)n2)c1	9.9%	-2.3%	-15.8%	2.7%[60.1 µM]	5.4%
O=C(O)CCCCCN1C(=O)/C(=C\c2ccc(-c3ccc(Cl)cc3)o2)SC1=S	35.5µM*	u	u	79.4µM*	39.8µM*
CC(Oc1ccccc1)C(=O)NC1C(=O)N2C(C(=O)O)C(C)(C)S[C@@H]12 (some centres undefined)	x	x	x	-9.2%[60.1 µM]	-9.7%[56.1 µM]
O=C(NNC(=O)c1cccs1)c1cccc(F)c1	u	7.4%	0.8%	-21.9%	0.5%
COc1cc(C2/C(=C(\O)c3ccc4c(c3)CC(C)O4)C(=O)C(=O)N2CC2CCCO2)cc(OC)c1OC (centres undefined)	13.6%	-18.6%	-15.7%	-11.2%	4.4%
CCN(CCN(C)Cl)/[N+]([O-])=N/Oc1ccc([N+](=O)[O-])cc1[N+](=O)[O-]	u	x	x	11.5%	x
SMILES	POLI inh	POLB inh	Pol eta inh	POLK inh	TDP1 inh
COc1cc(/C=C2\SC(=O)N(Cc3ccc(Cl)cc3)C2=O)cc([N+](=O)[O-])c1O	u	7.6%	79.4µM*	-18.2%	2.7%
COc1cc(C(c2c(C)[nH][nH]c2=O)c2c(C)[nH][nH]c2=O)ccc1OC(C)C	-2.2%	6.1%	-4.8%	-13.0%	-6.9%
COc1ccc(NC(=O)c2cc(-c3ccc(C)o3)nc3ccccc23)cc1OC	u	35.5µM*	u	u	7.7%
O=C1CCCC2=C1C1(CCCC1)N=C(Nc1nc3ccccc3n1Cc1ccccc1)N2	x	x	x	x	0.8%
Cc1cc(N(C)C)cc(C)c1/C=C/c1cc[n+](C)c2ccccc12	57.8%	x	x	-18.4%	x
CC1(C)C(=O)Nc2ccccc2N1C(=O)CSc1ncccn1	44.7µM*	u	u	u	-7.5%
Cc1cc(=O)n2cccc(O)c2n1	22.7%	23.5%	-1.3%	-8.8%	2.4%
Cc1ccc2nc(NC(=O)COC(=O)CSc3nc(C)cc(C)n3)sc2c1	37.8%	25.1µM*	-11.6%	-2.3%	-2.0%
Cc1ccc2c(CC(=O)N3CCN(S(=O)(=O)c4ccccc4)CC3)coc2c1	u	x	31.6µM*	u	-19.7%
O=C(Nc1ccccc1C(F)(F)F)NC1(C(=O)N2CCOCC2)CCCCC1	14.1µM*	x	u	50.1µM*	x
CCN(CC)S(=O)(=O)c1ccc(N2CCOCC2)c(NC(=O)c2cccc3ccccc23)c1	70.9%	11.7%	-9.0%	-13.5%	3.5%
CCc1nn2c(=O)cc(COC(=O)c3cccc(NC(=O)c4ccccc4C)c3)nc2s1	20.7%	u	-17.4%	-6.7%[60.1 µM]	1.2%
CCOC(=O)c1cccc(NC(=O)CCc2c(C)nc3cc(-c4ccc(Cl)cc4)nn3c2C)c1	21.7%	17.9%	-12.8%	-11.2%	9.2%
CC(C(=O)OCC(=O)Nc1ncc(Cl)cc1Cl)N1C(=O)c2ccccc2C1=O (centres undefined)	1.9%	-12.3%	u	-3.4%	-1.0%
O=c1[nH]c(/C=C\c2cccc(O)c2)nc(O)c1[N+](=O)[O-]	u	-24.5%	-18.0%	-3.9%	x
Cc1ccccc1NC(=O)C(=O)NCC(c1ccc2c(c1)OCO2)N1CCN(c2ccccc2)CC1 (centres undefined)	0.9%	0.1%	-26.3%	-9.1%[60.1 µM]	5.5%
COc1ccc(-n2c(SCC(=O)NCc3ccco3)nc3sc4c(c3c2=O)CCN(C)C4)cc1	31.6µM*	u	u	-23.8%	2.4%
Clc1ccc(Cn2c(/C=C/c3ccco3)nc3ccccc32)cc1	-6.3%	-12.8%	u	-25.7%	8.5%
CC(=O)N(C)c1ccc(N=Nc2c(C)[nH]n(C(N)=S)c2=O)cc1	-15.3%	-1.0%	-11.3%	-6.6%[60.1 µM]	2.6%
S=C([S-])NCCNC(=S)[S-].[Zn+2]	x	x	x	x	14.1µM*
